The text below walks through data of the supplement of paper PMC11417369.

Whole data set: some 25,000 sequences, median “ln(normalized median fluorescence intensity)” near 9.3, cut for the highest 2% near 10. The list comes from a sample in which the highest values are over-represented; it also holds similar and randomly drawn sequences.

In the test the test system is PF3D7_0420300 AP2 domain 1 (GST-tagged). The experiment in a line: gcPBM binding intensity (ln(normalized median fluorescence intensity)); higher = stronger DNA binding. The method in brief: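 Binding of GST-tagged P. falciparum DNA-binding domains, expressed in E. coli and used at about 25 μg on average, was carried out for 1 h in 1× PBS containing 1% milk, 0.2 mg/ml BSA, 0.5% salmon testes DNA and 0.03% Triton X-100. The target was an Agilent 4 × 180k array of primer-extended double-stranded 36-bp intergenic genomic probes plus negative controls, read with Alexa488 anti-GST antibody at 488 nm. Binding intensity is the highest Masliner-normalised natural-log median intensity across replicate spots of either probe orientation.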
Consider “ATAGACAGCGCACAAACACACAAACACGCACGCACA [CACACA_site6349]”, for which the “gcPBM binding intensity (ln)” value is 9.6. The figure for “ATTATTACTATATGTGTACACATCAACTGGTTTGAT [CACACA_site5563]” is 9.39; for “AAATAATATAAACATACACACACACCGATATATATA [CACACA_site8945]” it is 10.2. The figure for “AAAAAACACCCATACACACACACACCGATATATATA [CACACA_site5808]” is 10.2; for “ATAAAATACATATAAACACACATATAAACCGACATA [CACACA_site2477]” it is 10; for “TAAATAAAAAAACACACACACATATATATATATATA [CACACA_site2269]” it is 9.94. The figure for “ACAAAATGTAAATAAACACACATATATATATATATA [CACACA_site1281]” is 9.3; for “CATACATACAGACACACACACATATATATATATATA [CACACA_site2920]” it is 9.91. Take “AACTTTTAGAAGAACACACACATATAGATTATGACC [CACACA_site6256]”: the “gcPBM binding intensity (ln)” value was 9.86.

Turning to “ACAAAATATACAAAATGTACAAAATTTACAAAATAT [XGTACX_site6466]”, the “gcPBM binding intensity (ln)” value came out at 9.43. The figure for “AACATTTTAAATTATACACACATTTTGAATATATAT [CACACA_site3470]” is 9.54; for “CTATATGTATAAAGTTGTACAGTTTTTCAAAGTTAA [XGTACX_site6652]” it is 9.03.

Regarding “TATTTATTAAAACACACACACACACCGACAAAATAA [CACACA_site4293]”, the “gcPBM binding intensity (ln)” value turned out to be 10.1. The figure for “AAATTCCACGAACACACACACATATAAATAAATAAA [CACACA_site6697]” is 9.97. The figure for “ACAAAAAAAAACGTGGTGCATTAATAATATTGTATA [GTGCAC_site9469]” is 9.43; for “TATATAAAAAATTCAATACACACCATATATAAATAT [CACACA_site3987]” it is 9.66; for “GCATACATCAAGCACACACACACACGCACACGCACA [CACACA_site6311]” it is 10.3. Next, “ACGTTTTATAATTAATGTACAAATATTAAAATTGCA [XGTACX_site7869]”: 9.07; “CTAAAATACGAACACACACACACATATAAATAAATA [CACACA_site7872]”: 10.3. Turning to “CTTAAATTTTTAAATACACACATACACCCATACACA [CACACA_site4461]”, the “gcPBM binding intensity (ln)” value came to 9.64. Next, “AACACCCAAAAACACACACACATACATACATACATA [CACACA_site4411]”: 9.98. In the case of “AAAAAAAAAAAAAACACACACACAATAGTATATAAA [CACACA_site957]”, the “gcPBM binding intensity (ln)” value stood at 9.94. Next, “CATATAAATAGACACACACACACATATAAATAAATA [CACACA_site7156]”: 10.3; “TACGCTCCCAGACACACACACACACCGATATAATAT [CACACA_site8098]”: 10.3.

“AAGAAATATTTATACACACACACAAACATATAAATA [CACACA_site6981]”: the “gcPBM binding intensity (ln)” value worked out at 10.2.
